Test results: ChEMBL document CHEMBL3988442, “University of Dundee, Small-Polar-MMV Screening Library” (2021)
For some of these results: Measured potencies and affinities stand elsewhere.

Tests used:
Design in all cases: scale not given: direction of the effect not stated beside the values
[1] = molecular target: Protein translocase subunit SecA (Escherichia coli (strain K12)) (UniProt P10408); assay: Assay to Identify E. coli SecA ATPase Inhibitors; type: functional; settings: 30 µM
[2] = molecular target: T1, Ubiquitin-activating enzyme e1, putative (Leishmania donovani (strain BPK282A1)) (UniProt E9BSI1); assay: Leishmania donovani Ubiquitin Activating Enzyme (LdE1); type: functional; settings: 30 µM
T1 sequence (whole entry): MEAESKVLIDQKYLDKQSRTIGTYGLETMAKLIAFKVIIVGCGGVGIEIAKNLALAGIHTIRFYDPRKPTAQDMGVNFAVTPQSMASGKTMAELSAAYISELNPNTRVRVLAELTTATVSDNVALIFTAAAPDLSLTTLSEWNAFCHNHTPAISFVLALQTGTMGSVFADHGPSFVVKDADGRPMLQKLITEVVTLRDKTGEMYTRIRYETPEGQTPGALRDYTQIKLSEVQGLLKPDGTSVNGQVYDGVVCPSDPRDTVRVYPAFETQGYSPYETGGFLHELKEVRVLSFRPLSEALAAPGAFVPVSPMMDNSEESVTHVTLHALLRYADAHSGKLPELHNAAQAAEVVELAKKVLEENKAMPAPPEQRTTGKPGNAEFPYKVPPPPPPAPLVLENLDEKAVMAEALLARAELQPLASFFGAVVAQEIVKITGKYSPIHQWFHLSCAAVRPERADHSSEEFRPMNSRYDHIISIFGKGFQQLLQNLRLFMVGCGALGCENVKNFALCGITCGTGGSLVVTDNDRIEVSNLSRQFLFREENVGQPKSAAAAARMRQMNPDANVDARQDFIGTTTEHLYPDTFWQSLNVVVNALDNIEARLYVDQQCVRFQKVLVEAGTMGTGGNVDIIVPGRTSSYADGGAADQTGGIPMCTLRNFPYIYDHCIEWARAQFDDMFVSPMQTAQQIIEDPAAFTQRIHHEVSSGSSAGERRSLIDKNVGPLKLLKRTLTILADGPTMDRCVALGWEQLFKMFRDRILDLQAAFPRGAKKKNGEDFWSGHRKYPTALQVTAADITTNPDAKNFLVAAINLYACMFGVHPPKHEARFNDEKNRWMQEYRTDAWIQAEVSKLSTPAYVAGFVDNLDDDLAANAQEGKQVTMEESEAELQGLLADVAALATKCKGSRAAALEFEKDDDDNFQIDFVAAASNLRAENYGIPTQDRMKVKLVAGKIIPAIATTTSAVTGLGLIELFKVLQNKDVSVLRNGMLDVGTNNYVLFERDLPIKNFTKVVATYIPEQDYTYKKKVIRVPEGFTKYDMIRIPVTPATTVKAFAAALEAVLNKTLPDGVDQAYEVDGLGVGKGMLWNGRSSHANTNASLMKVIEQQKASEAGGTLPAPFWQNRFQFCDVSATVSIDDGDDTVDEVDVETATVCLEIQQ

[3] = molecular target: Sialic acid-binding Ig-like lectin 9 (Homo sapiens) (UniProt Q9Y336); assay: Hs-Siglec9 ALPHAscreen SOP 20170721; settings: 10 µM
Trypanosoma cruzi = assay: Trypanosoma cruzi phosphomannomutase and mannose-1-phosphate guanylyltransferase assay; type: functional; settings: 10 µM
[4] = molecular target: T2, Arginase-2, mitochondrial (Homo sapiens) (UniProt P78540); assay: in vitro enzyme assay to detect the production of urea directly proportional to the activity of Arginase II; type: functional; settings: 33.3 µM; note: in the data most compounds retested in dose-response had high values
T2 sequence (whole entry): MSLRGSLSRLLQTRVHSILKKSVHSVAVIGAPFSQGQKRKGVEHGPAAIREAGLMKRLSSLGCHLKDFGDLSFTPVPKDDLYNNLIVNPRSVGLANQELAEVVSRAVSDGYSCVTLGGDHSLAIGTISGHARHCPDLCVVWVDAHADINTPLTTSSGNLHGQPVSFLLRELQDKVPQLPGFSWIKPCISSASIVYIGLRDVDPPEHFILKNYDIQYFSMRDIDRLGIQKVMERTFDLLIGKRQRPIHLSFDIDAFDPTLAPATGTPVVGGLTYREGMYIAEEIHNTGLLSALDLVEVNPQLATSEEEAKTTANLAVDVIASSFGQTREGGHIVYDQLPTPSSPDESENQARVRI

[5] = molecular target: T3, Proteasome subunit beta (Trypanosoma cruzi) (UniProt O96673); assay: Trypanosoma cruzi proteasome chymotrypsin-like activity (TcProtChymo) assay.; note: in the data most compounds retested in dose-response had high values; type: functional; settings: 9.37 µM
T3 sequence (whole entry): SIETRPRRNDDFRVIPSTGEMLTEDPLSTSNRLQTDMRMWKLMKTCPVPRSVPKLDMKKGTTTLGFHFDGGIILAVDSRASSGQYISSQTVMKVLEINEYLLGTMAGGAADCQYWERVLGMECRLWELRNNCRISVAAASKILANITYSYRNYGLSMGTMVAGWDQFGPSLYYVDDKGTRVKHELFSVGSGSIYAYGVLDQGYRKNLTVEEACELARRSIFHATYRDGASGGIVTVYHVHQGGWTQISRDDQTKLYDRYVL

Homo sapiens = species on record: Homo sapiens; assay: To identify inhibition of the IFN signalling (Jak-Stat) pathway via expression of an eGFP reporter gene under the control of an IFN-stimulated response element (ISRE) containing MxA promoter.; type: functional; settings: 30 µM
[6] = molecular target: T4, Tyrosyl-tRNA synthetase, putative (Trypanosoma cruzi (strain CL Brener)) (UniProt Q4DSP6); assay: Trypanosoma cruzi tyrosyl tRNA synthetase (TcYRS) _High Tyrosine SOP; type: functional; settings: 30 µM; note: in the data most compounds retested in dose-response had high values
T4 sequence (whole entry): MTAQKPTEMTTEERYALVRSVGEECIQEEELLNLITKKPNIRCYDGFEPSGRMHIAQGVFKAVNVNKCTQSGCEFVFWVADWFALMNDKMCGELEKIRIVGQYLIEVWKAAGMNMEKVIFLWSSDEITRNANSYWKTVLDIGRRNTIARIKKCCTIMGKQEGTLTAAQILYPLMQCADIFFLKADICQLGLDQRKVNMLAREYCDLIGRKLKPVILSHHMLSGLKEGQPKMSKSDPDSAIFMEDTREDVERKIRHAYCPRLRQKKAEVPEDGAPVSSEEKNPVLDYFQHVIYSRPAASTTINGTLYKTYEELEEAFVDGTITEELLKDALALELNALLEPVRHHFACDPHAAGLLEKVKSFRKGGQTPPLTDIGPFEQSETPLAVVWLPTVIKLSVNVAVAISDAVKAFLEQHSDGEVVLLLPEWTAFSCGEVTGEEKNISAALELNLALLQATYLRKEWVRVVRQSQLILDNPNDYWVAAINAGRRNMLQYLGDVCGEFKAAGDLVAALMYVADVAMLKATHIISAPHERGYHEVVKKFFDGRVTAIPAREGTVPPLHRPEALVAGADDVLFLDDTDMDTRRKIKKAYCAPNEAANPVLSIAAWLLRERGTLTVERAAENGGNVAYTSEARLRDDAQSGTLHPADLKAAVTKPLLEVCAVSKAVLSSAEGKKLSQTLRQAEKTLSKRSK

[7] = molecular target: T4, Tyrosyl-tRNA synthetase, putative (Trypanosoma cruzi (strain CL Brener)); assay: Trypanosoma cruzi tyrosyl tRNA synthetase (TcYRS) SOP; type: functional; settings: 30 µM
[8] = molecular target: Chromo domain-containing protein 1 (Saccharomyces cerevisiae (strain ATCC 204508 / S288c) (Baker's yeast)) (UniProt P32657); assay: ScCHD-1 Enzyme Inhibition Assay; type: functional; settings: 30 µM; note: in the data most compounds retested in dose-response had high values
Sequence of Chromo domain-containing protein 1 (Saccharomyces cerevisiae (strain ATCC 204508 / S288c) (Baker's yeast)) (P32657 whole entry, the tested form may be a part): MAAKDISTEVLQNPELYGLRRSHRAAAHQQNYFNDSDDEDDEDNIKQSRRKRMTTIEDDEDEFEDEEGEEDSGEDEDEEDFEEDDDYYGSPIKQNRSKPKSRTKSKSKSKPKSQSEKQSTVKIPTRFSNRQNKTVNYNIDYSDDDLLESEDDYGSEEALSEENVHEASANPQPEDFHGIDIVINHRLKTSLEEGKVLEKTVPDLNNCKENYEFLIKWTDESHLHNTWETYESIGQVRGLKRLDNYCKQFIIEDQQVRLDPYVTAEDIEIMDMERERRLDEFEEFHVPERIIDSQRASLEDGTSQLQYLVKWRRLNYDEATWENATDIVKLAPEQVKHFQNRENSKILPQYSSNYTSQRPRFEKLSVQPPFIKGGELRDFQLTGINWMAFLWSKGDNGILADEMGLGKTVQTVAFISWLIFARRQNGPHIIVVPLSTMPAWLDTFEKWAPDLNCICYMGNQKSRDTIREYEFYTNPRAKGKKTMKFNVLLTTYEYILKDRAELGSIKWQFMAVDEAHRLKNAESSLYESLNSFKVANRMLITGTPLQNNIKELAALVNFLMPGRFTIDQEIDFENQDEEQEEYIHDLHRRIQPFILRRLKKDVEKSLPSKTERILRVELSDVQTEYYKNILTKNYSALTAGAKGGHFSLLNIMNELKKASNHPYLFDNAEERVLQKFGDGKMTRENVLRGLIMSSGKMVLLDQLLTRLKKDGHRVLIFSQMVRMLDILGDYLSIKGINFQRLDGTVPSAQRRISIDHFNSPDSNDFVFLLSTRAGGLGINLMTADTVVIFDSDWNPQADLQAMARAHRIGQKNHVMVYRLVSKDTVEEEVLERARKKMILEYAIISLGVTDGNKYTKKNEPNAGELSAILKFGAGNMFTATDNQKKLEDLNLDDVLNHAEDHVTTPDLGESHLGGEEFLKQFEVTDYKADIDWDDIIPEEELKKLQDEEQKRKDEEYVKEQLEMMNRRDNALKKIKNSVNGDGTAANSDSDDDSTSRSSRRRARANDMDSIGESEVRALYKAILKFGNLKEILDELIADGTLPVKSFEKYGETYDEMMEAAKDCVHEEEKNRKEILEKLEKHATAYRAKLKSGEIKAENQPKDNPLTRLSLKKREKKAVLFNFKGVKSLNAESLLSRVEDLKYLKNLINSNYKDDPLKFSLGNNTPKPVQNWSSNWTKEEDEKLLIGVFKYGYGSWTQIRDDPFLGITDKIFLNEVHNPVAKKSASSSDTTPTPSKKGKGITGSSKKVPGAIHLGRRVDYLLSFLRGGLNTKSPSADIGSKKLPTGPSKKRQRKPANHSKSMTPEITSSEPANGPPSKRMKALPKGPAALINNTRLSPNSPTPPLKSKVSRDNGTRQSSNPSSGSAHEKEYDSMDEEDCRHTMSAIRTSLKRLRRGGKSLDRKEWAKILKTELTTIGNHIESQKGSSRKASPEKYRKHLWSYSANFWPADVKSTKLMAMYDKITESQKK

Sequence of Protein translocase subunit SecA (Escherichia coli (strain K12)) (P10408 whole entry): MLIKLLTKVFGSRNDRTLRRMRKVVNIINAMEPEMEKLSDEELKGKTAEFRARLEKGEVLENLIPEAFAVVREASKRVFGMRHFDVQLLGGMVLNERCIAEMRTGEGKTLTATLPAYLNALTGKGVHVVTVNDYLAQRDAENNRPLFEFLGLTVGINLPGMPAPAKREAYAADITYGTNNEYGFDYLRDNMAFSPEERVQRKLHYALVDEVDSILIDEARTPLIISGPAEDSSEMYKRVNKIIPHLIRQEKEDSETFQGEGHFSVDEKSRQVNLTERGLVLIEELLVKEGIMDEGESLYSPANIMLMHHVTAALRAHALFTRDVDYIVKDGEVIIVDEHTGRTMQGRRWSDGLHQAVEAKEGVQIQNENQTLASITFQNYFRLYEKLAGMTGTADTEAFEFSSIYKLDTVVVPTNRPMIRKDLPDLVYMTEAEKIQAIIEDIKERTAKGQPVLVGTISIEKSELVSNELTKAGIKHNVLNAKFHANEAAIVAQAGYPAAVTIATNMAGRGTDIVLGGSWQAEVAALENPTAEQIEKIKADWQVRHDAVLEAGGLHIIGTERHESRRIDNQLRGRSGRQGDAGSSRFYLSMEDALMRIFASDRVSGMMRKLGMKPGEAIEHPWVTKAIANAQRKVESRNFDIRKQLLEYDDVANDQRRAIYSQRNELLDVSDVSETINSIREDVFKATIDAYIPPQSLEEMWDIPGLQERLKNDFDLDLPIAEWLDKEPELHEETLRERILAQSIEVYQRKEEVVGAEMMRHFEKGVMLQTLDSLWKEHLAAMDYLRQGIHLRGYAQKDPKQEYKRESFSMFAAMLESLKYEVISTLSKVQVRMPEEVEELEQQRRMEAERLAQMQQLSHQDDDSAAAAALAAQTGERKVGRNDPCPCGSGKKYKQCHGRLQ
Sequence of Sialic acid-binding Ig-like lectin 9 (Homo sapiens) (Q9Y336 whole entry): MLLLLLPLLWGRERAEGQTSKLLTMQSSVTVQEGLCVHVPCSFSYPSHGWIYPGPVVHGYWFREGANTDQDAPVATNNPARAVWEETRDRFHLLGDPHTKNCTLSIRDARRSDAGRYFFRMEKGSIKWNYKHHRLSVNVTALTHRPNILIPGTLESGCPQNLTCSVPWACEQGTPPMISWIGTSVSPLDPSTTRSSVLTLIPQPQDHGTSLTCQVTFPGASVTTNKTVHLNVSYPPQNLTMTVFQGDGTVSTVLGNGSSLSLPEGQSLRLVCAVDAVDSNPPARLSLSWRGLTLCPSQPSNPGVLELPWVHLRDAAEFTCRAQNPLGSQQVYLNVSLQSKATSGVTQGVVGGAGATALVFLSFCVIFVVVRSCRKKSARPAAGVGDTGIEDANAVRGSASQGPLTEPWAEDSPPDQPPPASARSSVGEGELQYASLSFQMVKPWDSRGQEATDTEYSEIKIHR

Structure (SMILES) | Percent Effect [1] [%] | Percent Effect [2] [%] | Percent Effect [3] [%] | Percent Effect (Trypanosoma cruzi) [%] | Percent Effect [4] [%] | Percent Effect [5] [%] | Percent Effect (Homo sapiens) [%] | Percent Effect [6] [%] | Percent Effect [7] [%] | Percent Effect [8] [%]
CN(C)c1ccc(C(=O)N2CCN(Cc3cscn3)CC2)cc1F | 0.885 | 13 | 8.14 | 1.31 | 3.07 | 9.12 | -8.07 | -10.8 | 23.5 | -2.52
Cc1occc1C(=O)N1CC[C@@H](N2CCOCC2)[C@@H]1Cc1ccccc1 | -6.37 | 11.7 | 1.96 | 0.876 | -2.83 | 7.33 | 0.411 | 8.95 | 15.4 | -4.72
O=C(NCCC1=CCCCC1)C1CCCN(c2ccc3nncn3n2)C1 (stereo not given) | -2.76 | 8.11 | 3.56 | -0.291 | -9.44 | 13.5 | -5.74 | 3.72 | 12.2 | -1.71
COc1cccc2c1OCC(C(=O)N1CCC(N3CCOC3=O)CC1)C2 (stereo not given) | -6.75 | 13.5 | 15.6 | 4.95 | 10.8 | 9.59 | 8.78 | 9.04 | 12.2 | -5.88
CCS(=O)(=O)c1ncc(CN(C)Cc2ccccn2)n1CCOC | -6.13 | 5.41 | 13.7 | 5.33 | 2.45 | 5.65 | 3.71 | 4.79 | 14.6 | -2.76
CNC(=O)c1cc(S(=O)(=O)C(C)C)cs1 | 0.159 | 19.5 | 28.2 | 3.75 | 3.2 | 13.7 | -6.32 | 6.76 | 20 | -10.6
NC(=O)C1(CCCc2cccnc2)CCCN(c2ncccn2)C1 (stereo not given) | -2.51 | 4 | 3.57 | -3.16 | 0.885 | 3.61 | 8.71 | 4.23 | 5 | -13
CCc1ncc2c(n1)CN(CC(=O)Nc1ccc(Cl)cn1)CC2 | -4.26 | -2.67 | 4.13 | 1.21 | 2.66 | 4.83 | 4.95 | 8.95 | 7.69 | -9.89
CCc1nc(C2CCCN2C(=O)c2c[nH]c(C)n2)no1 (stereo not given) | -9.57 | 10.7 | 18.3 | 3.41 | -2.66 | 12.1 | -2.6 | 7.89 | 12.8 | -9.37
CCCc1nc(C)c(C(=O)NCCN2CCN(CC)CC2)s1 | -3.24 | 0 | 11.4 | 0.56 | -2.25 | -1.23 | 5.53 | 6.86 | 9.41 | 3.6
Cc1cc(C2CCCN(C(=O)c3c(C)nn4cccnc34)C2)n[nH]1 (stereo not given) | -3.7 | 8 | 6.1 | -2.21 | 0.444 | 6.7 | 9.89 | 2.63 | 5.13 | -4.49
Cc1cccc(CN2CCc3nnc(CO)n3CC2)n1 | -0.433 | 19.5 | -0.362 | 0 | 1.37 | 13 | 16.8 | 9.66 | 15 | -7.15
CCn1cc(CN2CCCC(c3[nH]ncc3S(C)(=O)=O)C2)cn1 (stereo not given) | -3.37 | 14.7 | 8.19 | 2.56 | -0.885 | 7.55 | -4.1 | 4.23 | 15 | -23.9
